Measurements as given in the supplement of paper PMC6555819.

Assays:
Experiment in all cases: PBM binding z-score (relative to random genomic background probes); higher = stronger binding; sequences stand for … in GC…GCGATTGACAGCGTAGAATGAAGG
[1] = system: FXR:RXRa (NR concentration 270 nM, RXRa partner concentration 90 nM)
Procedure, shortened: (§1)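 Regression normalization was applied to scanned fluorescence from custom Agilent 4×180K protein-binding microarrays. Before scanning, arrays were incubated 1 h with ligand-free nuclear receptor dimers, and binding was detected with antibodies against each partner (one per run). Binding z-scores use the random background probes as reference.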

[2] = system: LXRa:RXRa (NR concentration 270 nM, RXRa partner concentration 90 nM)
Procedure, shortened: as §1

[3] = system: LXRa homodimer (NR concentration 270 nM)
Procedure, shortened: as §1

[4] = system: LXRb:RXRa (NR concentration 270 nM, RXRa partner concentration 90 nM)
Procedure, shortened: as §1

[5] = system: LXRb homodimer (NR concentration 270 nM)
Procedure, shortened: as §1

[6] = system: PPARa:RXRa (NR concentration 270 nM, RXRa partner concentration 90 nM)
Procedure, shortened: as §1

[7] = system: PPARg:RXRa (NR concentration 180 nM, RXRa partner concentration 90 nM)
Procedure, shortened: as §1

[8] = system: PPARg:RXRa 270nM:90nM, anti-RXR (NR concentration 270 nM, RXRa partner concentration 90 nM)
Procedure, shortened: as §1

[9] = system: PPARg:RXRa 30nM:10nM, anti-RXR (NR concentration 30 nM, RXRa partner concentration 10 nM)
Procedure, shortened: as §1

[10] = system: PPARg:RXRa 90nM:30nM, anti-RXR (NR concentration 90 nM, RXRa partner concentration 30 nM)
Procedure, shortened: as §1

[11] = system: PPARg:RXRa DBDmut IVT, anti-RXR (DBD mutation: RXRa K156A/R161A, NR concentration 270 nM, RXRa partner concentration 90 nM)
Procedure, shortened: as §1

[12] = system: PPARg:RXRa IVT, anti-PPARg (NR concentration 270 nM, RXRa partner concentration 90 nM)
Procedure, shortened: as §1

[13] = system: PPARg DBDmut:RXRa IVT, anti-PPARg (DBD mutation: PPARg1 K132A/R137A, NR concentration 270 nM, RXRa partner concentration 90 nM)
Procedure, shortened: as §1

[14] = system: PPARg DBDmut IVT, anti-PPARg (DBD mutation: PPARg1 K132A/R137A, NR concentration 270 nM)
Procedure, shortened: as §1

[15] = system: PPARg homodimer (NR concentration 180 nM)
Procedure, shortened: as §1

[16] = system: PXR:RXRa (NR concentration 270 nM, RXRa partner concentration 90 nM)
Procedure, shortened: as §1

[17] = system: PXR homodimer (NR concentration 270 nM)
Procedure, shortened: as §1

[18] = system: RARa:RXR (NR concentration 270 nM, RXRa partner concentration 90 nM)
Procedure, shortened: as §1

[19] = system: RARa homodimer (NR concentration 270 nM)
Procedure, shortened: as §1

[20] = system: RARb:RXRa (NR concentration 270 nM, RXRa partner concentration 90 nM)
Procedure, shortened: as §1

Sequence | PBM binding z-score [1] | PBM binding z-score [2] | PBM binding z-score [3] | PBM binding z-score [4] | PBM binding z-score [5] | PBM binding z-score [6] | PBM binding z-score [7] | PBM binding z-score [8] | PBM binding z-score [9] | PBM binding z-score [10] | PBM binding z-score [11] | PBM binding z-score [12] | PBM binding z-score [13] | PBM binding z-score [14] | PBM binding z-score [15] | PBM binding z-score [16] | PBM binding z-score [17] | PBM binding z-score [18] | PBM binding z-score [19] | PBM binding z-score [20]
ATATGGAGGTTACATCCGGGTCATTCAGGCTATG | 2.99 | 5.32 | 1.94 | 3.8 | 0.764 | 3.79 | 3.01 | 2.85 | 0.871 | 1.91 | 2.72 | 3.63 | 1.46 | 0.791 | 2.15 | 4.57 | 2.76 | 4.94 | 0.676 | 2.88
ATCTCTAGGCAAAGATAGTTCAGTGAATGCAAAT | -0.415 | 0.271 | 0.124 | -0.207 | 0.263 | -0.233 | 0.154 | -0.151 | -0.0446 | -0.153 | 0.0233 | 0.0871 | 0.389 | 0.566 | -0.0165 | -0.0478 | 0.35 | -0.456 | 0.524 | 0.211
AATACAGGGTCATCGTGGGCCAGAGTACGCACAG | 7.26 | 6.08 | 2.41 | 4.65 | 0.911 | 5.96 | 6.73 | 5.81 | 2.73 | 4.56 | 2.57 | 4.37 | 0.764 | 1.07 | 2.16 | 4.59 | 0.368 | 4.92 | 0.514 | 4.36
GCTAGCAGGCTATTTGGGTCACTCAATGACGGGC | 0.127 | 0.137 | -0.259 | 0.255 | -0.646 | 2.16 | 1.11 | 1.36 | -0.338 | 0.706 | 3.1 | 3.87 | -0.208 | -0.897 | 0.28 | 0.435 | -0.454 | 1.01 | -0.508 | 1.27
CGACCAAGGTCAGAGAGGTCAGTGAATGCCGAGT | 6 | 4.97 | 2.61 | 4.23 | -0.0164 | 4.64 | 3.68 | 4.21 | 1.11 | 2.69 | 2.95 | 3.5 | 0.125 | -0.614 | 5.33 | 6.21 | 12.7 | 5.78 | 2.47 | 5.18
AGAATGAGGTTATACGTAGATCAGGGCAGAAAGT | 2.33 | 1.89 | 0.241 | 1.77 | -0.0553 | 3.17 | 1.83 | 2.15 | 0.79 | 1.41 | 4.01 | 2.15 | 0.485 | 0.402 | 0.774 | 1.45 | 1.34 | 1.82 | 0.705 | 1.51
CCTACTGGGCCATCAGGTCATTCATATCAACGTT | 1.41 | 1.28 | 1.89 | 1.61 | -0.0742 | 2.72 | 2.7 | 3.47 | 1.16 | 2.86 | 4.57 | 4.74 | 0.597 | 0.12 | 1.48 | 1.73 | 1.07 | 1.96 | 0.469 | 2.01
TCACATAGGTAAACAGGTGAAAGTCCGTAAGTTA | 0.14 | 0.698 | 0.285 | 0.803 | -0.368 | 2.06 | 1.27 | 2.75 | 3.62 | 3.11 | 2.55 | 2.23 | 0.587 | 0.655 | 1.1 | 0.542 | 0.449 | 0.976 | -0.0341 | 0.847
ATCTCTAGGTAAAGATCAGTGAAAGATCGATAGA | 0.248 | 0.153 | 0.0101 | 0.0437 | 0.463 | 0.624 | 1.04 | 1.14 | 0.487 | 0.992 | 1.79 | 1.45 | 0.659 | 1.08 | 0.78 | -0.0968 | 0.169 | 0.174 | 0.687 | 0.0569
GCTAGCAGGTCATTTGGGTCACTCAATGACGGGC | 5.14 | 3.76 | 2.34 | 3.32 | 0.927 | 4.37 | 3.89 | 4.06 | 1.29 | 2.66 | 3.89 | 4.84 | 0.133 | -0.577 | 1.31 | 3.98 | 4.92 | 3.92 | 0.247 | 3.94
